{"source": "PubChem BioAssay (EPA / NIEHS)", "note": "Activity calls are given as the source filed them. How the source made its calls: active means hit-call score of the fitted dose curve at least 0.9, where 1 is the maximum; inactive means score below 0.9.", "data": [{"experiment": "ATG_M_06_CIS: Attagene CIS-FACTORIAL HepG2 Assay for M06 Transcription Factor (Internal Marker) (AID 2282950)", "settings": "HepG2 Attagene CIS-FACTORIAL M06 internal marker reporter; actives raise or lower the signal", "method": "ATG_CIS is a cell-based, multiplexed-readout assay that uses HepG2, a human liver cell line, with measurements taken at 24 hours after chemical dosing in a 24-well plate.ATG_M_06_CIS is one of 52 assay component(s) measured or calculated from the ATG_CIS assay. It is designed to make measurements of mRNA induction, a form of inducible reporter, as detected with fluorescence intensity signals by Reverse transcription polymerase chain reaction (RT-PCR) and Capillary electrophoresis technology.Data from the assay component ATG_M_06_CIS was analyzed into 1 assay endpoint. This assay endpoint, ATG_M_06_CIS, was analyzed with bidirectional fitting relative to DMSO as the negative control and baseline of activity. Using a type of inducible reporter, measures of mRNA for gain or loss-of-signal activity can be used to understand the background control at the transcription factor-level as they relate to the gene . Furthermore, this assay endpoint can be referred to as a secondary readout, because this assay has produced multiple assay endpoints where this one serves a background control function. To generalize the intended target to other relatable targets, this assay endpoint is annotated to the background measurement intended target family, where the subfamily is internal marker.\nHuman liver HepG2 cells are transiently transfected with multiple reporter transcription units (MRTUs) in 6-well plates using FuGene 6 reagent (Roche; 3 ml FuGene/1 mg DNA). The MRTU constructs are regulated by a cis-regulating element (promoter). […] A major difference between the CIS and TRANS system is that in CIS activities of endogenous TFs are measured, whereas the TRANS assay evaluates changes in activities of exogenous, chimeric NR-Gal4 proteins. […] At the end of 24 hour incubation, total RNA was isolated using TriZol reagent (Invitrogen). The isolated RNA is then reverse-transcribed using oligo(dT) primer and Mo-MLV reverse transcriptase (Invitrogen) with DNAse I (Ambion) treatment for 30 min. The one-tenth of the produced cDNA was amplified by PCR using Taq DNA polymerase (Invitrogen) and two reporter sequence-specific primers. The PCR products were fluorescently labeled by primer extension with 6-arboxyfluorescein (6-FAM) 5'-labeled reporter sequence-specific primer (2 min at 95 C, 20 s at 68 C and 10 min at 72 C) and these products were digested with 5U of HpaI (New England Biolabs) for 2h at 37 C. The fragments were purified using Qiaquick PCR columns (Qiagen), analyzed on an ABI 3130xL genetic analyzer (Applied Biosystems) with peak positions identified by using a set of X-rhodamine (ROX)-labeled MapMarker1000 molecular weight standards (BioVentures). The raw capillary electrophoresis data was processed using Attagraph software (Attagene).", "values": [{"smiles": "CCCc1ccc(N)cc1", "outcome": "inactive"}, {"smiles": "CC(C)(C)c1cccc(O)c1", "outcome": "inactive"}, {"smiles": "CC1=CC[C@@H]2C[C@H]1C2(C)C", "outcome": "inactive"}, {"smiles": "CC(C)OB(OC(C)C)OC(C)C", "outcome": "inactive"}, {"smiles": "C#C[C@]1(O)CC[C@H]2[C@@H]3CCc4cc(O)ccc4[C@H]3CC[C@@]21C", "outcome": "inactive"}, {"smiles": "CC(O)CNCC(C)O", "note": "(stereo not given)", "outcome": "inactive"}, {"smiles": "C=CCOC(=O)/C=C\\C(=O)OCC=C", "outcome": "inactive"}, {"smiles": "CCCCCCOC(C)=O", "outcome": "inactive"}, {"smiles": "CCNC(=S)NCC", "outcome": "inactive"}, {"smiles": "N#CCCCC(C#N)CCC#N", "note": "(stereo not given)", "outcome": "inactive"}, {"smiles": "CCC(C)(C)C1CCC(OC)CC1", "note": "(stereo not given)", "outcome": "inactive"}, {"smiles": "C=C(C)C(=O)OCCC[Si](OC)(OC)OC", "outcome": "inactive"}, {"smiles": "COc1cc(OC)c2ccc(=O)oc2c1", "outcome": "inactive"}, {"smiles": "CC1COC(=O)O1", "note": "(stereo not given)", "outcome": "inactive"}, {"smiles": "CCC(C)(C)C1CCC(=O)CC1", "outcome": "inactive"}, {"smiles": "CC(CO)(CO)[N+](=O)[O-]", "outcome": "inactive"}, {"smiles": "O=S1(=O)CC(Cl)(Cl)C(Cl)(Cl)C1", "outcome": "inactive"}, {"smiles": "NC(N)=NC(N)=NCCc1ccccc1", "outcome": "inactive"}, {"smiles": "CCCCCCCCCCOC(=O)c1ccccc1C(=O)OCCCCCCCC", "outcome": "inactive"}, {"smiles": "CC(=O)CC(=O)N(C)C", "outcome": "inactive"}, {"smiles": "CCCCCCCCSCc1cc(C)c(O)c(CSCCCCCCCC)c1", "outcome": "inactive"}, {"smiles": "CC(=O)c1ccc2ccccc2c1", "outcome": "inactive"}, {"smiles": "COc1ccccc1O", "outcome": "inactive"}, {"smiles": "[Cu+]", "outcome": "inactive"}, {"smiles": "CCOc1ccc(NC(C)=O)cc1", "outcome": "inactive"}, {"smiles": "O=C(c1ccc(OCCN2CCCCC2)cc1)c1c(-c2ccc(O)cc2)sc2cc(O)ccc12", "outcome": "inactive"}, {"smiles": "FC(F)(F)c1ccc(Cl)c(Cl)c1", "outcome": "inactive"}, {"smiles": "CCCCOC(=O)C(C)OC(=O)CCC", "note": "(stereo not given)", "outcome": "inactive"}, {"smiles": "CC(=O)CCC=C(C)CCC=C(C)C", "outcome": "inactive"}, {"smiles": "O=C(O)c1cc2ccccc2cc1O", "outcome": "inactive"}, {"smiles": "CCCCC1CCCCC(=O)O1", "note": "(stereo not given)", "outcome": "inactive"}, {"smiles": "CC(=O)C1C(=O)C=C(C)OC1=O", "note": "(stereo not given)", "outcome": "inactive"}, {"smiles": "O=C(O)c1ccccc1O", "outcome": "inactive"}, {"smiles": "COc1ccc(C(C)=O)cc1", "outcome": "inactive"}, {"smiles": "CC(=O)c1cccnc1", "outcome": "inactive"}, {"smiles": "C=C(C)C(N)=O", "outcome": "inactive"}, {"smiles": "CCO[Si](CCC#N)(OCC)OCC", "outcome": "inactive"}, {"smiles": "CCC(=O)OC/C=C(\\C)CCC=C(C)C", "outcome": "inactive"}, {"smiles": "CCC(=O)OCC=Cc1ccccc1", "outcome": "inactive"}, {"smiles": "CCCOC(=O)CC", "outcome": "inactive"}]}]}
